PubChem BioAssay AID933 (National Center for Advancing Translational Sciences (NCATS), 2007)
Several values for one entry are separate records, joined by “and”; a condition that tells them apart may be missing. Equal values may be shown once. Records with an inconclusive call do not appear. Activity calls are given as the source filed them. The call rests on the fitted dose curve; in most records, active means well fitted activation curve with a large enough effect in the signal ratio, with a control signal flat; inconclusive means small, poorly fitted or top-dose-only effect, or a change in a side signal; inactive means flat fitted curve, though single readings scatter; the % refers to the signal ratio.

target: Thyrotropin receptor (Homo sapiens) (UniProt P16473); test: Secondary Concentration-Response Assay for Agonists of the Thyroid Stimulating Hormone Receptor: HTRF Activity Detection; conditions: HEK293-TSHR cells, cAMP HTRF ratio, 30 min; series mostly up to 91.7 µM; activation: at the top concentration;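 on activation: HEK 293 cells stably expressing human TSHR with RO 20-1724 phosphodiesterase inhibitor; % of control where 0% means no effect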
Sequence (P16473 whole entry, looked up): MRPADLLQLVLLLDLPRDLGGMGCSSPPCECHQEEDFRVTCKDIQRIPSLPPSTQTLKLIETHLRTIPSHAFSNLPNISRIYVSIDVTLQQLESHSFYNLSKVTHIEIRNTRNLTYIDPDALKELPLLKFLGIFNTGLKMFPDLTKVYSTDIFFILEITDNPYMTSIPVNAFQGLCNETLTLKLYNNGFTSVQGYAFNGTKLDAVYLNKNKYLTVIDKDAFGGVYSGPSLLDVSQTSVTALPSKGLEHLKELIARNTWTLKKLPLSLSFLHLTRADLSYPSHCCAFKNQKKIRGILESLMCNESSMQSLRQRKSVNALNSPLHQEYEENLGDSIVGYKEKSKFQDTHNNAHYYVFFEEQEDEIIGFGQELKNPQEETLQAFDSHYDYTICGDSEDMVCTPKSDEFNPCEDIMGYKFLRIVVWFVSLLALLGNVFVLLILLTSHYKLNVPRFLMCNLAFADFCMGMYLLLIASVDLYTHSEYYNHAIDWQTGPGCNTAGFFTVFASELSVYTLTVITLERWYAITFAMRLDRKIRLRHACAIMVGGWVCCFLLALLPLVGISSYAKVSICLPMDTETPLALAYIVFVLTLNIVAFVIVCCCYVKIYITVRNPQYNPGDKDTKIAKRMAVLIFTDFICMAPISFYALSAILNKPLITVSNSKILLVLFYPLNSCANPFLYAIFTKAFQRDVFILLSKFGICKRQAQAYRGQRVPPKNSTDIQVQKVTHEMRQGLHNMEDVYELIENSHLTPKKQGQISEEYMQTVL
Outline: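 Orthogonal confirmation in a separate TSHR-transfected HEK 293 line: cells in medium with 10 % FCS and 100 uM RO 20-1724 got compound for 30 min at room temperature. cAMP was measured by HTRF (d2-cAMP/anti-cAMP antibody), 615/660 nm emission.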
Potency means the concentration at half of the fitted maximal effect.

SMILES | activation | Potency
CCOC(=O)COc1c(OC)cc(Cl)cc1C1Nc2ccccc2C(=O)N1c1ccc(F)cc1 (stereo unspecified) | 0.758% (inactive) | 
COc1ccc(C2Nc3ccccc3C(=O)N2c2cccc3ccccc23)cc1COc1c(C)cccc1C (stereo unspecified) | 1.6% (inactive) | 
Cc1cc(C)nc(N(C#N)CC(=O)N2CCC(C(N)=O)CC2)n1 | 1.28% [at 0.00035 µM] (inactive) | 
COc1ccc(C2Nc3ccccc3C(=O)N2CC(C)(C)C)cc1COc1ccc(NC(C)=O)cc1 (stereo unspecified) | 19.3% (inactive) | 
CC(c1ccco1)N(C(=O)c1ccc(Cl)s1)c1ccccn1 (stereo unspecified) | 0.422% [at 0.00035 µM] (inactive) | 
COc1ccc(C2Nc3ccccc3C(=O)N2Cc2ccccc2)cc1CSc1ccccn1 (stereo unspecified) | 0.775% (inactive) | 
COc1ccc(C2Nc3ccccc3C(=O)N2Cc2ccccc2)cc1COc1ccccn1 (stereo unspecified) | 1.5% (inactive) | 
O=C1c2ccccc2NC(c2ccccc2OCc2ccccc2)N1Cc1ccco1 (stereo unspecified) | 1.72% (inactive) | 
COc1ccc(C2Nc3ccccc3C(=O)N2Cc2ccco2)cc1COc1ccccc1 (stereo unspecified) | 2.37% (inactive) | 
COc1ccc(C(=O)N(Cc2cccs2)Cc2cccs2)c(O)c1 |  | 15.8 µM (active)
COc1ccc(C2Nc3ccccc3C(=O)N2c2ccc(C)cc2)cc1Cn1cc([N+](=O)[O-])cn1 (stereo unspecified) | 2.13% (inactive) | 
CSc1nc(NC(C)(C)C)nc(Oc2ccc(=O)[nH]n2)n1 | -0.106% [at 0.00035 µM] (inactive) | 
O=C1c2ccccc2N2C(=O)c3ccccc3C2N1Cc1ccco1 (stereo unspecified) | 1.3% (inactive) | 
O=C(COC(=O)C12CC3CC(CC(Cl)(C3)C1)C2)NCc1ccco1 |  | 14.1 µM (active)
O=C(COC(=O)C12CC3CC(CC(Br)(C3)C1)C2)NCc1ccco1 |  | 10 µM (active)
O=C(COC(=O)C12CC3CC(CC(O)(C3)C1)C2)NCc1ccco1 | 2.65% (inactive) | 
COc1ccc(C2Nc3ccccc3C(=O)N2Cc2ccccc2)cc1COc1ccc(NC(C)=O)cc1 (stereo unspecified) |  | 7.08 µM (active) and 3.55 µM (active)
COc1cccc(OCc2cc(C3Nc4ccccc4C(=O)N3Cc3ccccc3)ccc2OC)c1 (stereo unspecified) | 1.17% (inactive) | 

SMILES | activation | Potency
COC(=O)C1=C(C)NC(=O)NC1c1cn(-c2ccccc2)nc1-c1cccs1 (stereo unspecified) | -0.246% [at 0.00035 µM] (inactive) | 
CC1(C)CC2CC(C)(CN2S(=O)(=O)c2ccc(N)cc2)C1 (stereo unspecified) | -0.162% [at 0.00035 µM] (inactive) | 
COc1cc(OC)cc(C(=O)N2c3ccc(F)cc3CCC2C)c1 (stereo unspecified) | -0.327% [at 0.00035 µM] (inactive) | 
CC1(c2ccccn2)Nc2ccccc2-c2nc3ccccc3n21 (stereo unspecified) | -0.34% [at 0.00035 µM] (inactive) | 
O=C(CN(Cc1ccccc1Cl)C(=O)Cn1nnc(-c2cccs2)n1)NCC1CCCO1 (stereo unspecified) | 0.671% [at 0.00035 µM] (inactive) | 
COc1ccc(-c2cc(C(F)(F)F)nc(SCCC(=O)N3CCOCC3)n2)cc1 | 0.123% [at 0.00035 µM] (inactive) | 
CCCN1C(=O)c2ccccc2NC1c1ccc(OC)c(COc2ccc([N+](=O)[O-])cc2)c1 (stereo unspecified) | 1.07% (inactive) | 
COc1ccc(C2Nc3cccc(O)c3C(=O)N2Cc2ccccc2)cc1COc1ccc(NC(C)=O)cc1 (stereo unspecified) |  | 7.94 µM (active)
O=C1C2C3CCCC3=C3CCCC3C2C(=O)N1c1ccccc1Cl (stereo unspecified) | 0.928% (inactive) | 
COc1ccc(C2Nc3ccccc3C(=O)N2c2ccccc2)cc1COc1ccc(NC(C)=O)cc1 (stereo unspecified) | 6.51% (inactive) | 
Cc1ccc(N(CC(=O)NCc2ccco2)S(=O)(=O)c2ccccc2)cc1 | 0.48% [at 0.00035 µM] (inactive) | 
COc1cc(C2Nc3ccccc3C(=O)N2c2ccc3c(c2)OCCO3)ccc1OCC(C)C (stereo unspecified) | 1% (inactive) | 
COc1ccc(/C=N/O)cc1COc1ccc(NC(C)=O)cc1 | 0.871% (inactive) | 
COc1ccc(N2C(=O)c3ccccc3NC2c2ccc(OC)c(COc3ccccn3)c2)cc1 (stereo unspecified) |  | inactive
Cc1cc(=O)[nH]c(SCCOc2ccc3c(c2)CCC3)n1 | 0.323% [at 0.00035 µM] (inactive) | 
COc1ccc(CN2C(=O)N(c3ccccc3)C(=O)C2c2ccccc2)cc1COc1ccc(NC(C)=O)cc1 (stereo unspecified) | 7.49% (inactive) | 
COc1cc(C2Nc3ccccc3C(=O)N2c2ccc(Cl)cc2)c(Cl)cc1OCC(=O)O (stereo unspecified) | 0.666% (inactive) | 
COc1ccc(CN(Cc2ccccc2)C(=O)c2ccccc2)cc1COc1ccc(NC(C)=O)cc1 |  | 8.91 µM (active)
